Rows were chosen to be rich in hits. Some 1.1% of all compounds tested hit in one or more screens of this group.
COUP-TFII inh = inhibitors of human COUP-TFII (NR2F2) | P24468 | HEK293T NGFI-A luciferase reporter, luminescence | inhibition, % at 8.6 µM | 370,000 tested, 0.7% active;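 active means inhibition above a per-plate cutoff, mean inhibition of test wells between control levels plus 3 SD, cut at about 38% in these data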;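 further: cells cotransfected with COUP-TFII expression vector driving the NGFI-A reporter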
SRC2 inh = human SRC2 (NCOA2) inhibition; inhibition, % at 9 µM; 370,000 tested, 0.17% active; Q15596; HEK293 GAL4-SRC2 luciferase reporter, luminescence;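 active means inhibition above the mean inhibition of all tested compounds plus 3 SD, set per campaign, cut at about 52% in these data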
LRH-1 inv ag = suppresses constitutive activity of human LRH-1; O00482; AID 602396; 360,000 tested, 0.13% active; inhibition, % at 3.6 µM; HEK293T StAR-luciferase reporter, LRH-1 transfected, 24 h;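 active means inhibition above the mean inhibition of all tested compounds plus 3 SD, cut at about 73% in these data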
Target sequence (O00482 whole entry, looked up): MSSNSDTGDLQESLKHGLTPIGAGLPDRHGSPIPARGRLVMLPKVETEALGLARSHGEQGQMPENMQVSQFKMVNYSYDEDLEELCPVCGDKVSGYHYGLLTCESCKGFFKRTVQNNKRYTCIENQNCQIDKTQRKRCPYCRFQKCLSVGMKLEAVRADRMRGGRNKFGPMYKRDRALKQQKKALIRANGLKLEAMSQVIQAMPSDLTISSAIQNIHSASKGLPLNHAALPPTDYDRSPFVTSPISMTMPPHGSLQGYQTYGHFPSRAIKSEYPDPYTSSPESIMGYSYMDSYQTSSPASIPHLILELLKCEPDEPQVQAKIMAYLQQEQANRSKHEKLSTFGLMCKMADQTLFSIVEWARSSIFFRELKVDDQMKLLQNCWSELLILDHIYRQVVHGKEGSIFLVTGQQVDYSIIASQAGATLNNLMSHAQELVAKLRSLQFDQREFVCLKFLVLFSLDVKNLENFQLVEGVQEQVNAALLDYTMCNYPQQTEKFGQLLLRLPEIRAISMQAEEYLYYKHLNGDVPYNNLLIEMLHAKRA
NCOA3 inh = inhibitors of human steroid receptor coactivator 3 (SRC3); HEK293 GAL4-SRC3 luciferase reporter, luminescence; inhibition, % at 3.6 µM; 360,000 tested, 0.17% active;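 active means inhibition above a per-campaign cutoff, the mean of all compounds plus 3 SD, cut at about 60% in these data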;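 further: higher means less SRC3-driven luciferase light from the GAL4 reporter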
GalR3 antag = human GalR3 antagonism; HEK293 GalR3-CNG cAMP membrane potential fluorescence; galR3 body fused to GalR1 C-terminus; inhibition, % at 3 µM; AID 651719; 360,000 tested, 0.44% active;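 active means inhibition above the screen-wide average plus 3 SD, cut at about 13% in these data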;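 further: forskolin and galanin both at EC90 stimulate the cells; cAMP rise reported by CNG channel membrane potential dye signal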
SRC1 inh = inhibits human SRC1 coactivator. 360,000 tested, 0.12% active. HEK293 GAL4-SRC1 luciferase reporter, luminescence. inhibition, % at 3.6 µM. Q15788;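 active means inhibition above the campaign mean plus 3 SD, with each screening campaign given its own cutoff, cut at about 60% in these data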
GalR3 conf = GalR3 (human) antagonism, confirmation; 1,600 tested, 59% active; inhibition, % at 3 µM; HEK293 GalR3 CNG cAMP biosensor, membrane potential fluorescence; galR3 fused to GalR1 carboxy tail; challenged with forskolin and galanin at EC90; shares compounds with GalR3 antag;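 active means inhibition above the primary screen's cutoff, the mean inhibition of all screened compounds plus 3 SD, cut at about 13% in these data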
CNG parental = counter-screen for GalR3 antagonists: nonspecific agonists in parental HEK-CNG cells; shares compounds with GalR3 antag; HEK293-CNG parental cells, cAMP membrane potential fluorescence; normalised: DMSO wells 0%, forskolin wells 100%; 1,600 tested, 10% active; activation, % at 3 µM; AID 652268; in the data active means activation above about 1.3%
Of the large screens only hits and unclear results are named; the others gave an inactive call (follow-up assays come after a bar, where shown).

COc1ccc2nc(NC(=O)c3ccccc3C(=O)O)sc2c1	none
COc1ccc(Cl)cc1CN1CCOCC1	GalR3 antag 12.7 | GalR3 conf inactive | CNG parental inactive
O=C(C(=O)N1CCN(c2ccc(F)cc2)CC1)N1CCCCC1	GalR3 antag 18.1 | GalR3 conf inactive | CNG parental inactive
COC(=O)c1cc(O)cc(OC)c1C(=O)c1c(O)cc(C)cc1O	none
Cc1cccc(-c2nnc3n2N=C(c2ccccc2)CS3)c1	none
CN(C)S(=O)(=O)c1cccc(C(=O)Nc2ccccc2[N+](=O)[O-])c1	GalR3 antag 15 | GalR3 conf inactive | CNG parental inactive
CS(=O)(=O)c1ccc(Sc2nc3ccccc3s2)c([N+](=O)[O-])c1	NCOA3 inh 73 (no result: COUP-TFII inh, SRC2 inh, GalR3 antag)
O=C(Nc1ccccc1Cc1ccccc1)c1ccccc1NS(=O)(=O)c1ccc(Cl)s1	GalR3 antag 96.2 | GalR3 conf 103.5 | CNG parental inactive
C[C@@H]1/C=C/CC(=O)N[C@H](c2cccc(Br)c2)[C@H](C)/C=C/CC(=O)N[C@@H]1c1cccc(Br)c1	none (no result: LRH-1 inv ag, NCOA3 inh, GalR3 antag, SRC1 inh)
Cc1sc2nc(SCC(=O)c3ccc(O)c(O)c3)n(C)c(=O)c2c1C	none (no result: LRH-1 inv ag, NCOA3 inh, GalR3 antag, SRC1 inh)
O=c1[nH]c(=O)n(C2CC(O)C(CO)O2)cc1Br (stereo not drawn)	none
CC(=O)Oc1ccc2c(c1)OC(c1ccccc1)CC21CC(C)(C)NC(=S)N1 (stereo not drawn)	none (no result: GalR3 antag) | GalR3 conf inactive | CNG parental inactive
N=c1c2c(n(Cc3ccc([N+](=O)[O-])cc3)c3c1CCC3)CCCC2	none
O=C(Nc1cccc(C(F)(F)F)c1)O[C@@H]1CC[C@@]23CCCN2C(=O)CCC[C@H]3C1	none (no result: SRC2 inh, LRH-1 inv ag, NCOA3 inh, GalR3 antag, SRC1 inh)
CCCC(=O)OCCNc1cc(Sc2nccn2C)c2nonc2c1[N+](=O)[O-]	GalR3 antag 40 | GalR3 conf 24 | CNG parental inactive
O=C(O)c1ccccc1C(=O)c1ccc(F)c(F)c1	GalR3 antag 16.9 | GalR3 conf inactive | CNG parental inactive
CC(=O)c1cc(-c2ccccc2)c(=O)n2c1CCC2	none (no result: LRH-1 inv ag, NCOA3 inh, GalR3 antag, SRC1 inh)
CCOc1ccc(-n2c(SCc3ccc(C#N)cc3)nnc2-c2cccnc2)cc1	GalR3 antag 63
COc1ccc(/C=N/NC(=O)C(C)Sc2ccccn2)cc1[N+](=O)[O-] (stereo not drawn)	GalR3 antag 19.3 | GalR3 conf inactive | CNG parental inactive
C/C(CCC1CC(C)(C)OC1=O)=N\NC(N)=S (stereo not drawn)	GalR3 antag 13.4 | GalR3 conf inactive | CNG parental inactive
Cc1nnc(Sc2cc(NCCCO)c([N+](=O)[O-])c3nonc23)s1	GalR3 antag 21 | GalR3 conf inactive | CNG parental inactive
N#C/C(=C(/O)COc1ccc(Cl)cc1)c1nc2ccccc2s1	GalR3 antag 13.6 | GalR3 conf inactive | CNG parental 1.3
C=CCN(Cc1ccc2c(c1)OCO2)C(C#CC1CC1)C(C)C (stereo not drawn)	none (no result: LRH-1 inv ag, NCOA3 inh, GalR3 antag, SRC1 inh)
CCN(CC)c1cc2nc(C)n(Cc3ccccc3)c(=O)c2cc1NC(=O)C1CC1	none
Cc1[nH]c(=O)c(C#N)cc1-c1ccccc1	GalR3 antag 20.1 | GalR3 conf 19.5 | CNG parental inactive
CC(C)CCOc1ccc(C2=NNC(=O)CC2)cc1	GalR3 antag 26 | GalR3 conf 15 | CNG parental inactive
CN(CCO)c1cc(Sc2nc3ccccc3s2)c2nonc2c1[N+](=O)[O-]	GalR3 antag 27.8 | GalR3 conf 50.8 | CNG parental inactive
CCOCCCNS(=O)(=O)c1ccc(NC(=O)c2ccccc2)cc1	GalR3 antag 65 | GalR3 conf inactive | CNG parental inactive
Cc1cc(OCC(=O)NC2CC(C)(C)NC(C)(C)C2)c2c(C)cc(=O)oc2c1	none (no result: GalR3 antag) | GalR3 conf inactive | CNG parental inactive
O=C(CCn1nnc(-c2cccs2)n1)N1CCOCC1	none (no result: LRH-1 inv ag, NCOA3 inh, GalR3 antag, SRC1 inh)
CCOC(=O)[C@]12CCCCC/C=C\1N(CCc1ccc(Cl)cc1)C(=O)[C@H]2CC(=O)N1CCCC1	none (no result: LRH-1 inv ag, NCOA3 inh, GalR3 antag, SRC1 inh)
O=C(NCCCN1CCN(c2ccc(F)cc2)CC1)NCc1ccccc1	none (no result: LRH-1 inv ag, NCOA3 inh, GalR3 antag, SRC1 inh)
CCCOc1cccc(C2C(C(=O)c3ccc(C)o3)=C(O)C(=O)N2c2nc(C)c(C(C)=O)s2)c1 (stereo not drawn)	GalR3 antag 27.8 | GalR3 conf 13.3 | CNG parental inactive
Cc1cccc(NC2=C(Cl)C(=O)OC2OC(C)C)c1 (stereo not drawn)	GalR3 antag 14 | GalR3 conf inactive | CNG parental inactive
CC1CN(c2ccc(C(=O)c3ccccc3C(=O)O)cc2[N+](=O)[O-])CC(C)O1 (stereo not drawn)	GalR3 antag 17.7 | GalR3 conf inactive | CNG parental inactive
Cc1ccc(NC(=O)CN2C(=O)CCSc3ccccc32)cc1C	none (no result: LRH-1 inv ag, NCOA3 inh, GalR3 antag, SRC1 inh)
COc1ccc(/C=N/NC(=O)C(=O)N2CCCCCC2)cc1[N+](=O)[O-]	GalR3 antag 16.5 | GalR3 conf 21.7 | CNG parental inactive
Cc1nnc(Sc2cc(NCCO)c([N+](=O)[O-])c3nonc23)s1	none
Cc1cccc(Nc2c3c(nc4ncnn24)CCC3)c1	none
Cc1[nH]nc(SCC(=O)N2CCCCC2)c1[N+](=O)[O-]	none
Cc1nnsc1C(=O)N/N=C/c1ccc2ccccc2c1O	NCOA3 inh 83.8, SRC1 inh 81.5
O=C(O)CNC(=S)N(Cc1ccccc1Cl)C1CCCCC1	GalR3 antag 14.4 | GalR3 conf inactive | CNG parental inactive
CN1CCN(c2ncnc3c2[nH]c2ccc(F)cc23)CC1	none
CC1(C(=O)NCc2ccc(F)c(F)c2)Cc2c(-c3cccc(C(F)(F)F)c3)ccnc2O1 (stereo not drawn)	none
CC1CC(=O)NN=C1c1ccc(N)c([N+](=O)[O-])c1 (stereo not drawn)	GalR3 antag 64.2 | GalR3 conf 73.0 | CNG parental inactive
COC(=O)c1ccc(Cn2ccc3ccc(-c4ccc5ccn(C(=O)c6cccc(OC)c6)c5c4)cc32)cc1	none (no result: LRH-1 inv ag, NCOA3 inh, GalR3 antag, SRC1 inh)
CC(C)(C)c1ccc(-c2nnc3sc(COc4ccccc4)nn23)cc1	none (no result: LRH-1 inv ag, NCOA3 inh, GalR3 antag, SRC1 inh)
O=C(C=C=Nc1ccccc1)C(=O)N=C=Cc1ccccc1	GalR3 antag 18 | GalR3 conf inactive | CNG parental inactive
COc1ccc(C2=NN(C(=O)c3cccs3)C(O)(C(F)(F)F)C2)cc1 (stereo not drawn)	GalR3 antag 88 | GalR3 conf 94 | CNG parental inactive
O=C(NCCCn1ccnc1)c1ccc(S(=O)(=O)N2CCCCCC2)cc1	none
Cn1c(=O)cc(N2CCN(C(=O)c3ccco3)CC2)[nH]c1=O	none (no result: GalR3 antag)
C1=CC2CC1CC2CN1CCN(Cc2ccccc2)CC1 (stereo not drawn)	none (no result: GalR3 antag) | GalR3 conf inactive | CNG parental 1.8

Assay outcomes from PubChem BioAssay.
